Results with a measured potency or affinity are listed apart. Results filed as inconclusive are left out. The source made the active and inactive calls. Unless noted, how the calls were made is not given here.
Key:
[1] = RMG-1 ovarian cancer cell viability loss – cherry-pick, dose response (AID 687029;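 active means signal drop whose fitted half-maximal concentration is at most twice the top valid dose, in every test run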;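 further: cells exposed to compound for 96 hours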)
[2] = IOSE-T80 viability loss, PAX8-independent line – cell-based, cherry-pick, selectivity assay for PAX8 inhibitor project, dose response (AID 687032;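 active means fitted half-maximal concentration for viability loss no higher than twice the top valid dose, in every repeat run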;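 further: cells exposed to compound for 96 h before reading; 0% = neutral control wells and -100% = 2 µM mitoxantrone kill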)
[3] = CMV-driven luciferase expression suppression in HEK293 – cell-based, luminescence, dry powder, counter-screen for Pax8 inhibitor project, dose response (AID 743020;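 active means signal-lowering compounds whose fitted half-maximal concentration is at or below twice the top tested dose in every run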;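 further: HEK293 cells stably expressing the CMV luciferase reporter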)
[4] = general cell-killing toxicity readout – plate reader, dry powder samples, cytotoxicity control for PAX8 inhibitor project, dose response (AID 743021)
[5] = OVCAR-3 cell viability loss – plate reader, dry powder samples, PAX8 inhibitor project, dose response (AID 743044); conditions: max activity: at 35 µM, stronger effect = lower value unless noted
[6] = A2780 cell killing – plate reader, dry powder samples, cytotoxicity control, dose response (AID 743046);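 further: 0% = neutral control wells and -100% = cytotoxic reference compound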
[7] = toxicity toward immortalized ovarian surface epithelium – cell-based, plate reader, dry powder samples, cytotoxicity control for PAX8 inhibitor project, dose response (AID 743045);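 further: 0% = neutral control median and -100% = positive control median; more negative values mean more cell killing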
[8] = OVCAR8 cell viability loss – plate reader, dry powder samples, PAX8 project, dose response (AID 743197)

Measured: max activity

O=C(C[C@@H]1CC[C@@H]2[C@H](COC[C@H](O)CN2S(=O)(=O)c2ccccc2Cl)O1)N1CCC(Cc2ccccc2)CC1
inactive: [1] | [2] | [3] | [4] | [5] -15.3% | [6]

C[C@@H]1CCCCO[C@@H](CN(C)Cc2ccc(C(F)(F)F)cc2)[C@H](C)CN([C@@H](C)CO)C(=O)c2cc(NS(=O)(=O)c3ccc(F)cc3)ccc2O1
inactive: [1] | [2] | [3] | [4] | [5] -6.08% | [7] | [6]

COc1ccc(CN(C)C[C@H]2OCCCC[C@H](C)Oc3ccc(NC(=O)Nc4ccc(C(F)(F)F)cc4)cc3C(=O)N([C@@H](C)CO)C[C@@H]2C)cc1
inactive: [1] | [2] | [3] | [4] | [5] -11.3% | [7] | [6]

Cc1ccc(S(=O)(=O)Nc2ccc3c(c2)C(=O)N([C@H](C)CO)C[C@@H](C)[C@H](CN(C)S(=O)(=O)c2ccc(C)cc2)OCCCC[C@H](C)O3)cc1
inactive: [1] | [2] | [3] | [4] | [5] 32.9% [at 0.26 µM, stronger effect = lower value] | [7] | [8]

CN(C[C@H]1N[C@@H](CO)[C@@H]1c1ccc(-c2cccc(F)c2)cc1)S(C)(=O)=O
inactive: [1] | [2] | [3] | [4] | [5] 23.7% [at 8 µM, stronger effect = lower value] | [7] | [6]

C[C@H]1CCCCO[C@H](CN(C)C(=O)Nc2cccc3ccccc23)[C@@H](C)CN([C@@H](C)CO)C(=O)c2cc(NS(=O)(=O)c3ccc(F)cc3)ccc2O1
inactive: [1] | [2] | [3] | [4] | [5] 28.1% [at 0.5 µM, stronger effect = lower value] | [7] | [6]

N#C[C@@H]1[C@@H](c2ccc(-c3ccccc3F)cc2)[C@@H](CO)N1C(=O)C1CCC1
inactive: [1] | [2] | [3] | [4] | [5] -15.9% | [7] | [6] | [8]

Cc1ccc(S(=O)(=O)Nc2ccc3c(c2)C(=O)N([C@@H](C)CO)C[C@H](C)[C@@H](CN(C)Cc2ccc(C(F)(F)F)cc2)OCCCC[C@H](C)O3)cc1
inactive: [1] | [2] | [3] | [4] | [7]

Cc1cccc(S(=O)(=O)N2CC[C@@H]3[C@H](CO)N(C)c4ccc(C#Cc5ccc(F)cc5)cc4[C@@H]32)c1
inactive: [1] | [2] | [3] | [4] | [5] -16.3% [at 30 µM, stronger effect = lower value] | [7] | [6]

C[C@H](CO)N1C[C@H](C)[C@H](CN(C)S(=O)(=O)c2ccc(F)cc2)OCCCC[C@H](C)Oc2ccc(NS(=O)(=O)c3ccc(Cl)cc3)cc2C1=O
inactive: [1] | [2] | [3] | [4] | [5] -16.9% [at 4.2 µM, stronger effect = lower value] | [7] | [8]

O=C(C[C@H]1CC[C@@H]2[C@H](COC[C@H](O)CN2S(=O)(=O)c2cccc(F)c2)O1)Nc1ccc(-c2ccccc2)cc1
inactive: [1] | [2] | [3] | [4] | [5] 27.1% [at 0.5 µM, stronger effect = lower value] | [7] | [6]

Cc1ccc(S(=O)(=O)N2CC[C@@H]3[C@H](CO)N(C)c4ccc(-c5ccc(C#N)cc5)cc4[C@@H]32)cc1
inactive: [1] | [2] | [3] | [4] | [5] 67.4% [at 2.1 µM, stronger effect = lower value] | [7] | [6]

C[C@H]1CCCCO[C@H](CN(C)C(=O)NC2CCCCC2)[C@@H](C)CN([C@@H](C)CO)C(=O)c2cc(NC(=O)Nc3ccc(C(F)(F)F)cc3)ccc2O1
inactive: [1] | [2] | [3] | [4] | [5] -30.4% | [7] | [6]

C[C@@H]1CN([C@@H](C)CO)C(=O)c2cc(NC(=O)Cc3ccccc3)ccc2O[C@@H](C)CCCCO[C@H]1CN(C)Cc1ccc(C(F)(F)F)cc1
inactive: [1] | [2] | [3] | [4] | [5] -16.1% | [7] | [6]

COc1cccc(-c2ccc([C@H]3[C@@H](CO)N(C(=O)c4ccccn4)[C@H]3C#N)cc2)c1
inactive: [1] | [2] | [3] | [4] | [5] -40.2% | [7] | [6]

COc1ccc(C#Cc2ccc([C@@H]3[C@H](CO)N4CCCCN(C(=O)Nc5ccc(F)cc5)C[C@@H]34)cc2)cc1
inactive: [1] | [2] | [3] | [4] | [5] -123% [at 30 µM, stronger effect = lower value] | [7]

C[C@@H]1CCCCO[C@@H](CN(C)Cc2ccc(C(F)(F)F)cc2)[C@H](C)CN([C@H](C)CO)C(=O)c2cc(NC(=O)c3ccccc3)ccc2O1
inactive: [1] | [2] | [3] | [4] | [5] -25.3% | [7] | [8]

O=C(C[C@@H]1CC[C@@H]2[C@H](COC[C@H](O)CN2Cc2ccc3c(c2)OCO3)O1)Nc1ccc(-c2ccccc2)cc1
inactive: [1] | [2] | [3] | [4] | [5] 25.3% [at 0.5 µM, stronger effect = lower value] | [7] | [6] | [8]

C[C@H](CO)N1C[C@H](C)[C@@H](CN(C)Cc2ccc(Cl)c(Cl)c2)Oc2ccc(NC(=O)Nc3ccc(C(F)(F)F)cc3)cc2CC1=O
inactive: [1] | [2] | [3] | [4] | [5] 17.7% [at 0.5 µM, stronger effect = lower value] | [7] | [6] | [8]

C[C@@H]1CN([C@@H](C)CO)C(=O)c2cc(NC(=O)Nc3ccc(C(F)(F)F)cc3)ccc2O[C@@H](C)CCCCO[C@@H]1CN(C)Cc1ccncc1
inactive: [1] | [2] | [3] | [4] | [5] 59.3% [at 2.1 µM, stronger effect = lower value] | [7] | [6] | [8]

COc1ccc(NC(=O)N2CCCCN3[C@H](CO)[C@H](c4ccc(C#Cc5ccccc5)cc4)[C@H]3C2)cc1
inactive: [1] | [2] | [3] | [4] | [5] -17.7% | [7] | [6] | [8]

C[C@@H]1CN([C@H](C)CO)C(=O)c2cc(NS(=O)(=O)c3ccccc3)ccc2O[C@@H](C)CCCCO[C@@H]1CN(C)Cc1ccc(Cl)c(Cl)c1
inactive: [1] | [2] | [3] | [4] | [5] -20% [at 9 µM, stronger effect = lower value] | [7] | [6]

C[C@@H]1CCCCO[C@@H](CN(C)Cc2ccc(C(F)(F)F)cc2)[C@H](C)CN([C@H](C)CO)C(=O)c2cc(NS(=O)(=O)c3ccccc3)ccc2O1
inactive: [1] | [2] | [3] | [4] | [5] -29.5% | [7] | [6]

C[C@H](CO)N1C[C@H](C)[C@@H](CN(C)Cc2ccc(Oc3ccccc3)cc2)Oc2ccc(NS(=O)(=O)c3ccc(F)cc3)cc2CC1=O
inactive: [1] | [2] | [3] | [4] | [5] -23.5% [at 4.2 µM, stronger effect = lower value] | [7] | [6]

C[C@@H]1CCCCO[C@H](CN(C)S(=O)(=O)c2cccs2)[C@@H](C)CN([C@@H](C)CO)C(=O)c2cc(NC(=O)Nc3ccc(C(F)(F)F)cc3)ccc2O1
inactive: [1] | [2] | [3] | [4] | [5] -21.9% | [7] | [6] | [8]

Reference: PubChem BioAssay
